According to PubChem BioAssay:
The source made the active and inactive calls. Unless noted, the rule behind the calls is not given here.

What was measured:
[1] = kinase inhibitors against Plasmodium liver-stage infection, cell-based, known kinase inhibitor set, luminescence, hepatoma host viability (AID 624392); settings: Plasmodium liver stage in hepatoma cells, luciferase luminescence, concentration not given here; liver cell % of control: measured here: host liver cell viability; parasite % of control: stronger effect = lower value;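 note: infected cells incubated roughly two days before readout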
[2] = modulators of glucocorticoid suppression of NF-kB, cell-based, luciferase, IL-1B stimulus, dexamethasone (AID 624486); settings: NF-kB luciferase reporter, IL-1B + dexamethasone, luminescence; percent of negative control (+Dex): actives lie on both sides, concentration not given here; z-score: measured here: IL-1B alone, no Dex;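 for percent of negative control (+Dex): 100% = mean signal of vehicle control wells on the plate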
[3] = kinase inhibitors altering Pseudomonas killing of worms, whole organism (AID 651566);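 note: tested at 14 µM; sign flipped so higher z means a lower ratio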; settings: C. elegans killed by P. aeruginosa, survival ratio
[4] = activators of macrophage pro-inflammatory response, cell-based, murine, luminescence (AID 652131); settings: murine macrophage pro-inflammatory reporter, stronger effect = higher value
[5] = molecular target: Cellular tumor antigen p53 (Homo sapiens) (UniProt P04637); assay: kinase inhibitors altering GFP-p53 stability in HPV16-positive cells, imaging, known kinase inhibitor set, EGFP/DsRed ratio (AID 1053116); settings: stronger effect = higher value; EGFP object count: measured here: GFP-p53 positive objects count;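 note: cells exposed to compounds for 24 h at 37 °C before reading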
Cellular tumor antigen p53 (Homo sapiens), sequence (P04637 whole entry, looked up): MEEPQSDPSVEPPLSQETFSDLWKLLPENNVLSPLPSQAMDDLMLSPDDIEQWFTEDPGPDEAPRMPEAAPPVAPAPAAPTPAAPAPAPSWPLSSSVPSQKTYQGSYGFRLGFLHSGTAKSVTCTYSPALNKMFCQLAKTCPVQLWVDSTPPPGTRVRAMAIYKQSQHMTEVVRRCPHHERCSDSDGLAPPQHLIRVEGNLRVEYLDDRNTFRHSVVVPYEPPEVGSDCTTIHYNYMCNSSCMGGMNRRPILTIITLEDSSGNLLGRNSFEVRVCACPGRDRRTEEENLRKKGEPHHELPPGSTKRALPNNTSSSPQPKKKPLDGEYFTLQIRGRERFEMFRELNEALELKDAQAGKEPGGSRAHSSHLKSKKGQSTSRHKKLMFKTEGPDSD

[6] = IRF3 reporter activation in THP-1 macrophages, cell-based, PMA-stimulated THP-1, luminescence (AID 1053176); settings: PMA-differentiated THP-1, IRF3 reporter luminescence; stronger effect = higher value
[7] = survival rescue of mitochondrial mutant cells in low glucose, primary screen, MELAS cybrids, Rieske KO mouse fibroblasts, CellTiter-Glo (AID 1508586;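 active = mean z-score across replicates of 1.96 or higher in either the MELAS or the Rieske mutant cell line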;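 note: z relative to plate mean and SD of compound and empty wells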)
[8] = MELAS cybrid survival, CellTiter-Glo 48 h, stronger effect = higher value
[9] = Rieske KO mouse fibroblast survival, CellTiter-Glo 72 h

Row | SMILES | liver cell % of control [1] | parasite % of control [1] | percent of negative control (+Dex) [2] | z-score [2] | z-score [3] | z-score [4] | EGFP object count [5] | EGFP/DsRed ratio [5] | fraction signal [6] | z-score [7, 8] | z-score [7, 9]
1 | CC(=O)Nc1cccc(C#Cc2cncnc2Nc2ccc(OCc3cccc(F)c3)c(Cl)c2)n1 | 82.2% | 102% (inactive) | 68% (inactive) | -2.19 | 0.02 (inactive) | 0.499 (inactive) | 6.5 | 0.198 (inactive) | -0.0035 (inactive) | 0.392 (inactive) | -0.337
2 | Nc1nonc1-c1nc2cnccc2n1C1CCCCC1 | 69% | 61.4% (inactive) | 29.5% (active) | -7.08 | -0.155 (inactive) | -0.857 (inactive) | 3.5 | 0.0658 (inactive) | -0.002 (inactive) | -0.132 (inactive) | -0.207
3 | CC1=C(C(=O)Nc2ccc3n[nH]c(C)c3c2)C(c2ccc(C(F)(F)F)cc2)CC(=O)N1 (centres undefined) | 99.2% | 202% (inactive) | 82.5% (inactive) | -1.14 | 0.355 (inactive) | -0.104 (inactive) | 2.5 | 0.0851 (inactive) | -0.006 (inactive) | -0.0625 (inactive) | -0.632
4 | CCn1c(-c2nonc2N)nc2c(C#CC(C)(C)O)ncc(OC3CCNCC3)c21 | 78% | 13.9% (active) | 89% (inactive) | -0.435 | 0.17 (inactive) | 3.47 (inactive) | 10.5 | 0.266 (inactive) | 0.001 (inactive) | -0.105 (inactive) | -0.284
5 | Nc1ncc(-c2cccc(S(N)(=O)=O)c2)c2scc(-c3ccc(F)c(Cl)c3)c12 | 86.2% | 63% (inactive) | 101% (inactive) | -0.045 | 0.425 (inactive) | 0.178 (inactive) | 7 | 0.225 (inactive) | -0.008 (inactive) | -0.767 (inactive) | -0.224
6 | O=C1N=c2ccc(N=Cc3c(O)[nH]c4ccccc34)cc2=N1 | 79.5% | 117% (inactive) | 86% (inactive) | -0.205 | -0.24 (inactive) | 1.12 (inactive) | 5.5 | 0.268 (inactive) | -0.0005 (inactive) | 1.49 (inactive) | -0.0625
7 | COc1ccc2cc(-c3c(-c4ccncc4)nc(-c4ccc(S(C)=O)cc4C)n3C)ccc2c1 (centres undefined) | 94.7% | 66.8% (inactive) | 94% (inactive) | 0.56 | 0.7 (inactive) | 0.465 (inactive) | 2.5 | 0.206 (inactive) | -0.007 (inactive) | 0.0666 (inactive) | -0.0858
8 | Cc1ccc2[nH]c(O)c(N=Nc3ccc(S(N)(=O)=O)cc3)c2c1 | 164% | 128% (inactive) | 102% (inactive) | 0.885 | -0.295 (inactive) | -0.079 (inactive) | 5 | 0.439 (inactive) | -0.0055 (inactive) | -0.101 (inactive) | -0.00523
9 | CCn1c(-c2nonc2N)nc2ccccc21 | 97.5% | 113% (inactive) | 80% (inactive) | -0.405 | 0.585 (inactive) | 0.013 (inactive) | 3 | 0.0652 (inactive) | -0.0025 (inactive) | -0.294 (inactive) | -0.443
10 | CC(=Nc1ccc(S(N)(=O)=O)cc1)c1c(O)[nH]c2ccccc12 | 121% | 234% (inactive) | 176% (active) | 5.95 | -0.905 (inactive) | 6.44 (active) | 0.5 | 0.00933 (inactive) | 0.0025 (inactive) | -0.469 (inactive) | -0.351
11 | CS(=O)(=O)CCNCc1ccc(-c2ccc3ncnc(Nc4ccc(OCc5cccc(F)c5)c(C(F)(F)F)c4)c3c2)o1 | 105% | 99.7% (inactive) | 106% (inactive) | 1.84 | 0.48 (inactive) | -0.873 (inactive) | 1 | 0.00783 (inactive) | -0.0125 (inactive) | -0.506 (inactive) | -0.463
12 | Cc1nnc(-c2ccc(C)c(-c3ccc(C(=O)NCc4ccc(Cl)cc4)cc3)c2)o1 | 161% | 31.3% (inactive) | 106% (inactive) | 1.07 | 0.9 (inactive) | -0.451 (inactive) | 2 | 0.079 (inactive) | -0.0105 (inactive) | -0.978 (inactive) | -0.533
13 | c1cnn2ncc(-c3ccnc(Nc4ccc5c(c4)OCCO5)n3)c2c1 | 141% | 14% (inactive) | 5% (active) | -9.09 | 0.965 (inactive) | -1.27 (inactive) | 2.5 | 0.105 (inactive) | -0.0005 (inactive) | 0.529 (inactive) | 0.76
14 | O=C(Nc1n[nH]c2nc(-c3ccc(O)cc3)c(Br)cc12)C1CC1 | 74.6% | 71% (inactive) | 206% (active) | 0.485 | 0.105 (inactive) | -1.27 (inactive) | 2.5 | 0.0391 (inactive) | -0.013 (inactive) | 7.51 (active) | -0.202
15 | COC(=O)Nc1nc2ccc(Oc3ccc(NC(=O)Nc4cccc(Br)c4)cc3)cc2[nH]1 | 77.3% | 247% (inactive) | 104% (inactive) | 0.65 | -0.435 (inactive) | 0.412 (inactive) | 6.5 | 0.0884 (inactive) | -0.001 (inactive) | 0.278 (inactive) | -0.0385
16 | CS(=O)(=O)CCNCc1nc(-c2ccc3ncnc(Nc4ccc(OCc5cccc(C(F)(F)F)c5)cc4)c3c2)cs1 | 96.4% | 93.1% (inactive) | 91.5% (inactive) | -0.43 | -0.1 (inactive) | 0.202 (inactive) | 4.5 | 0.116 (inactive) | -0.002 (inactive) | 0.123 (inactive) | -0.291
17 | Nc1ncnc2occ(-c3ccc(NC(=O)Nc4cc(C(F)(F)F)cc(C(F)(F)F)c4)cc3)c12 | 58.8% | 11.2% (inactive) | 77.5% (inactive) | -2.48 | -0.205 (inactive) | -1.51 (inactive) | 2 | 0.014 (inactive) | -0.006 (inactive) | -0.873 (inactive) | -0.237
18 | Cc1nn(C)c2cc(N(C)c3ccnc(Nc4cccc(S(N)(=O)=O)c4)n3)ccc12 | 71.5% | 67% (inactive) | 82% (inactive) | 0.54 | 0.53 (inactive) | 3.14 (inactive) | 2 | 0.0899 (inactive) | -0.0065 (inactive) | -0.638 (inactive) | 0.0293
19 | Nc1nccc(-c2c(-c3ccc(F)cc3)nn3cc(C(F)(F)F)ccc23)n1 | 111% | 130% (inactive) | 107% (inactive) | 1.32 | -0.745 (inactive) | -0.016 (inactive) | 5.5 | 0.148 (inactive) | -0.0075 (inactive) | -0.218 (inactive) | -0.148
20 | CCn1c(-c2nonc2N)nc2ccncc21 | 99.1% | 98.3% (inactive) | 93.5% (inactive) | -0.26 | -0.61 (inactive) | -0.193 (inactive) | 4 | 0.405 (inactive) | -0.004 (inactive) | -0.197 (inactive) | -0.472
21 | CCn1c(-c2nonc2N)nc2c(C#CC(C)(C)O)nc(OCCNC)cc21 | 78.2% | 239% (inactive) | 83.5% (inactive) | -0.295 | 1.3 (inactive) | -0.135 (inactive) | 10.5 | 0.224 (inactive) | -0.006 (inactive) | -0.95 (inactive) | -0.363
22 | NS(=O)(=O)c1cccc(-c2ccc3c(NC(=O)C4CC4)n[nH]c3c2)c1 | 97.5% | 241% (inactive) | 90.5% (inactive) | 0.225 | -0.22 (inactive) | -0.069 (inactive) | 4 | 0.0329 (inactive) | -0.0015 (inactive) | -0.0262 (inactive) | -0.475
23 | N#Cc1cccc(Nc2nccc(-c3cnn4ncccc34)n2)c1 | 128% | 19.1% (inactive) | 2% (active) | -9.25 | 0.415 (inactive) | -1.79 (inactive) | 1 | 0.00226 (inactive) | -0.013 (inactive) | 0.321 (inactive) | 1.44
24 | CCn1c(-c2nonc2N)nc2c(C#CC(C)(C)O)nc(OC[C@H](N)c3ccccc3)cc21 | 91.7% | 78.3% (inactive) | 106% (inactive) | 1.86 | 0.015 (inactive) | -1.25 (inactive) | 7.5 | 0.207 (inactive) | -0.0025 (inactive) | -0.101 (inactive) | 0.135
25 | Fc1ccc(-c2nn3ccccc3c2-c2ccncc2)cc1 | 99.4% | 91.2% (inactive) | 90% (inactive) | 0.26 | -0.5 (inactive) | -0.011 (inactive) | 4.5 | 0.0996 (inactive) | 0.0045 (inactive) | 0.183 (inactive) | -0.338
26 | c1ccc(Nc2ncc(-c3ccccc3)o2)cc1 | 98.7% | 93.5% (inactive) | 246% (active) | 11.2 | -1.27 (inactive) | 0.128 (inactive) | 5 | 0.0918 (inactive) | -0.011 (inactive) | 1.22 (inactive) | -0.446
27 | O=S(=O)(CCOCc1ccc(-c2ccc3ncnc(Nc4ccc(OCc5cccc(F)c5)c(Cl)c4)c3c2)o1)c1ccccc1 | 105% | 111% (inactive) | 78% (inactive) | -1.27 | -1.41 (inactive) | -0.482 (inactive) | 2 | 0.0356 (inactive) | -0.003 (inactive) | -0.647 (inactive) | -0.248
28 | Cc1ccc(C(=O)NC2CC2)cc1-c1ccc2[nH]ncc2c1 | 103% | 126% (inactive) | 102% (inactive) | 0.41 | 0.325 (inactive) | -0.645 (inactive) | 3.5 | 0.141 (inactive) | 0.0035 (inactive) | -0.239 (inactive) | -0.0886
29 | NC(=O)c1cccc(Nc2nccc(Nc3cccc(F)c3)n2)c1 | 116% | 398% (inactive) | 208% (active) | 8.4 | 1.67 (inactive) | 0.244 (inactive) | 2 | 0.0178 (inactive) | 0.002 (inactive) | -0.778 (inactive) | -0.359
